# Sfp PPTase inh – Sfp phosphopantetheinyl transferase inhibition | Q9F4F7 | Biochemical Sfp PPTase activity, qHTS | Potency, µM, inactives show largest response in the series, negative = inhibition, usual class: inhibitors | hit rate 3.5% among 310,000 | AID 1490;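 note: the enzyme is Sfp with the accession as filed and its product quenches rhodamine fluorescence; 0% = enzyme reaction without inhibitor and -100% = no enzyme wells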
#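 Fluorescence-quenching assay with 15 nM Sfp, 5 uM rhodamine-CoA and 12.5 uM BHQ-2-labelled ybbR peptide in pH 7.6 Hepes/MgCl2 buffer. Enzyme was pre-incubated with compound for 15 min at room temperature. Rate was taken from the 30-min fluorescence change (525/598 nm).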
# G9a inh – G9a (human) methyltransferase inhibition | Q96KQ7 | hit rate 8.8% among 350,000 | G9a H3K9 monomethylation, AlphaScreen, 2 h | Potency, µM (series often up to 102 µM), without a hit: top-dose activity, negative = inhibition, hits mostly inhibitors | AID 504332; note: % is set by controls: 0 for no effect and ±100 for the full control effect; nearly all actives have a fitted effect of over 75% in size
# Target sequence (Q96KQ7 913-1193 limits assumed): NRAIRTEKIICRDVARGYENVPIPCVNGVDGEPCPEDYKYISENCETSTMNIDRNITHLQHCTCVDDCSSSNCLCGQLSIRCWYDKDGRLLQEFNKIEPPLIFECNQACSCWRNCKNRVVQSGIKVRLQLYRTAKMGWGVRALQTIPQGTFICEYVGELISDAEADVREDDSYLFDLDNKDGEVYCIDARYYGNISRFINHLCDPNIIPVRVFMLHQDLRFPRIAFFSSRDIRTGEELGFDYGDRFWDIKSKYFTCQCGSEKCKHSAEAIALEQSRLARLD
#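 Readings reflect AlphaScreen signal from monomethyl-H3K9 antibody detection. HMT at 20 nM; substrate b-H3K9 500 nM; cofactor SAM 20 uM; 2 h RT reaction; compounds tested as titrations in qHTS with 15 min preincubation.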
# HP1b chromo inh – inhibitors of HP1-beta chromodomain binding to methylated histone tails | P83916 | AlphaScreen HP1-beta / biotin-H3K9me3 peptide binding | Potency, µM (top dose mostly 114 µM), for inactives: at the highest dose activity change, negative = inhibition, actives largely listed as inhibitors | hit rate 0.56% among 390,000 | AID 540317; note: nearly all actives have a fitted effect of over 70% in size
# Target sequence (P83916 whole entry, looked up): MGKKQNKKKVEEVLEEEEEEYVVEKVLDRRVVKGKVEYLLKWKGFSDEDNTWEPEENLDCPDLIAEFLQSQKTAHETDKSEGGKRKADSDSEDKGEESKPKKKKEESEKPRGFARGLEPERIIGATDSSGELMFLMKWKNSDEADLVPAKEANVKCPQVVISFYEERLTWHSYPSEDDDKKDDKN
#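 HP1-beta protein (50 nM final) preincubated 30 min at room temperature with biotinylated H3(1-18)K9me3 peptide (50 nM) in PBS pH 7.4, 0.01% Tween-20, then compound added for 30 min. AlphaScreen streptavidin donor/nickel chelate acceptor beads (10 ug/mL final), 30 min dark, luminescence read.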
# JMJD2A Tudor inh – blocks the human JMJD2A Tudor domain; O75164; Potency, µM (highest dose often 114 µM), inactives show at the highest dose activity change, negative = inhibition, actives largely listed as inhibitors; AlphaScreen JMJD2A-Tudor / H3K4me3 peptide binding; hit rate 4.4% among 390,000; note: % is set by controls: 0 for no effect and ±100 for the full control effect; nearly all actives have a fitted effect of over 50% in size
# BAZ2B block – inhibitors of human BAZ2B bromodomain; Potency, µM (highest dose often 114 µM), inactives show at the highest dose activity change, negative = inhibition, most hits filed as inhibitors; AID 504333; AlphaScreen BAZ2B-H3K14Ac peptide displacement; hit rate 4.4% among 360,000; note: % is set by controls: 0 for no effect and ±100 for the full control effect; nearly all actives have a fitted effect of over 60% in size
#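 AlphaScreen displacement: compounds (up to 110uM) incubated 30 min at room temperature with a preformed 50 nM BAZ2B/50 nM biotinylated H3K14Ac peptide complex in PBS pH 7.4 with Tween-20. Donor and acceptor beads at 10 ug/mL final added, 20 min light-protected before reading.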
# L3MBTL1 inh – L3MBTL1 (human) inhibition. Q9Y468. AlphaScreen L3MBTL1–H3K9me1 peptide binding. Potency, µM (highest dose often 57.1 µM), for the others: at the highest dose activity, negative = inhibition, hits mostly inhibitors. hit rate 0.66% among 230,000; note: % is set by controls: 0 for no effect and ±100 for the full control effect; nearly all actives have a fitted effect of over 60% in size
#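 AlphaScreen proximity signal between nickel-chelate acceptor and streptavidin donor beads (final 10 ug/mL) reports binding of 50 nM L3MBTL1 to 75 nM biotin-H3 K9me1 peptide; complex incubated with compounds 30 min at room temperature; cefsulodin titration as control.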
# Numbers without * were called inactive; ? = inconclusive; / = no result given; [ ] = another dose, or the depositor's remark. Compounds with a hit are over-represented: about 12% of the library has one in this group of screens. Calls come from the whole dose curve; as a rule, active = well fitted curve in the direction sought with a large enough effect; inconclusive = small, poorly fitted or top-dose-only effect, or another doubt; inactive = no such curve, though single readings can be large; an effect the other way counts as inactive or inconclusive. Potency is the fitted concentration of half-maximal effect.
SMILES,Sfp PPTase inh,G9a inh,HP1b chromo inh,JMJD2A Tudor inh,BAZ2B block,L3MBTL1 inh
CCOC(=O)C(C(=O)OCC)c1cc(Br)c2noc3c2c1C(=O)c1ccccc1-3,0.71µM*,2.5µM*,?,50µM*,7.9µM*,?
COc1cc(O)c(C(=O)CC(=O)c2ccncc2)c(OC)c1,/,/,29%,-6%,/,/
O=c1[nH]cccc1-c1nc2ccccc2n1Cc1cccc(Cl)c1,4%,21%,21%,-7%,2%,/
N#CC(=C1Nc2ccccc2N1)S(=O)(=O)c1ccccc1,0%,/,-17%,25µM*,-12%,4%
O=c1oc2ccccc2cc1-c1nc(-c2cccs2)no1,/,-3%[59 µM],42%,10%,7%,/
COc1ccc(N2CCN(CCNC(=O)Nc3ccc(C)c(Cl)c3)CC2)cc1,9%,25µM*,2%,-28%,-35%,/
CCn1c(SCC#N)nc2c(c1=O)C1(CCCC1)Cc1ccccc1-2,6%,27%[59 µM],43%,1%,6%,-1%
Cc1ccc(S(=O)(=O)N2CCC(C(=O)NCCC3=CCCCC3)CC2)c(C)c1,/,-4%[0.501 µM],41%,-8%,0%,-4%
CS(=O)(=O)c1ncc(Cl)c(C(=O)Nc2ccc(OC(F)F)cc2)n1,?,28µM*,35%,-10%,5%,-5%
COc1ccccc1N1CCN(S(=O)(=O)c2c(C(=O)N3CCOCC3)c(C)n(C)c2C)CC1,12%,-3%[59 µM],-23%,16µM*,-22%,/
Cc1ccc2c(c1)c1cccc3c1n2CCN3CCC(N)=O,-3%,?,?,50µM*,40µM*,/
COc1ccc(N2CCN(CCCNC(=O)c3sc4ncccc4c3-n3cccc3)CC2)cc1,/,16µM*,-27%[57 µM],40µM*,35µM*,/
O=C(c1c[nH]c(C(=O)C(Cl)(Cl)Cl)c1)c1c(F)cccc1F,-1%,-41%,3%,22µM*,-23%,/
CNS(=O)(=O)c1ccc(NCC2COc3ccccc3O2)c([N+](=O)[O-])c1 (stereo not drawn),0%,16µM*,-16%,-25%[57.1 µM],50µM*,-14%
COc1ccc(S(=O)(=O)N(C)C[C@H]2Oc3ccc(NC(=O)C4CC4)cc3C(=O)N([C@H](C)CO)C[C@@H]2C)cc1,/,/,45%,?,/,5%
S=c1[nH]nc(Cc2cccs2)n1-c1ccccc1,8%,10%[0.501 µM],32%,7.9µM*,-32%,6%
CN(C)c1ccc(/C=N/NC(=O)CN(c2cccc(Cl)c2)S(C)(=O)=O)cc1Br,2%,-1%[12.7 µM],31%,-22%,8%,/
COc1ccc(N2CC(NC(=O)CCCc3ccccc3)CC2=O)cc1 (stereo not drawn),/,6%[59 µM],37%,4%,0%,/
S=c1[nH]nc(-c2ccco2)n1/N=C/c1ccc(Cl)cc1,-20%,1.3µM*,?,40µM*,?,-5%
CCc1ccccc1NC(=O)c1cc(=O)c2ccccc2o1,-4%,/,20%,-9%,-1%,4%
CCCCCCOC(=O)Sc1nc2ccccc2o1,45µM*,?,24%,18%,87%,/
O=C(CN1CCCc2ccccc21)NC(=O)NCc1ccccc1,26%,-5%[12.7 µM],21%,-13%,2%,/
CC(=O)c1ccc(S(=O)(=O)N2CCN(c3nc(-c4ccccc4)nc4ccccc34)CC2)cc1,/,/,23%,-15%,/,/
Cc1cc(C(=O)OCC(=O)N2CCN(C(=O)c3ccco3)CC2)c(C)n1-c1ccc(F)cc1,-8%,-50%,-10%,-14%[11.4 µM],?,-3%
COc1ccc(C2Nc3ccccc3C(=O)N2Cc2ccccc2Cl)cc1COc1ccc(NC(C)=O)cc1 (stereo not drawn),/,/,/,-19%,/,/
SMILES,Sfp PPTase inh,G9a inh,HP1b chromo inh,JMJD2A Tudor inh,BAZ2B block,L3MBTL1 inh
Cc1ccc(OCC(=O)Nc2ccc(O)c(C(=O)O)c2)cc1C,-16%,35µM*,9%,-17%,5%,0%
COc1ccc(-n2c(Cc3cccn3C)nnc2SCC(=O)Nc2ccc3c(c2)OCCO3)cc1,1%,50µM*,-19%,-32%,?,/
COc1ccc(-n2c(CCC(=O)O)ccc2-c2ccccc2)c(OC)c1,/,8.9µM*,27%,?,?,/
COc1cc2c(cc1CC=C(C)C)C(=O)C[C@@H](c1ccc(O)cc1)O2,-5%,/,/,/,/,/
COc1ccc(NC(=O)CC(NCc2ccccn2)C(=O)O)cc1 (stereo not drawn),10%,8%,40%,13µM*,3.2µM*,14µM*
CCCCC(=O)Nc1ccc(C(=O)NNC(=O)CCCOc2ccc(Cl)cc2Cl)cc1,3%,50µM*,8%,-32%,4%,5%
O=C(O)c1ccccc1C(=O)Nc1cccc([N+](=O)[O-])c1,14%,-6%,38%,-6%,3%,11%
CCN(CC)CCOc1ccc(/C(=C(\Cl)c2ccccc2)c2ccccc2)cc1,-47%,/,?,32µM*,?,-4%
CCN=c1scc(-c2cccs2)n1/N=C/c1cc(OC)ccc1O,?,?,14µM*,40µM*,13µM*,-7%
COC(=O)c1ccccc1NC(=O)c1noc2c1CSc1ccccc1-2,/,?,80%,25%,40%,/
CCOc1ccc(CNS(=O)(=O)c2ccc3c(c2)CC(C)N3C(C)=O)cc1OC (stereo not drawn),/,2%[59 µM],46%,2%,-3%,/
Nc1nccc(-c2nn(-c3ccc(Cl)cc3)ccc2=O)n1,-4%,/,45%,-2%,-1%,4%
CCN(CC)CCCN1C(=O)C(=O)/C(=C(/O)c2ccc(OC)cc2)C1c1ccco1 (stereo not drawn),/,/,13%,10%,/,/
Cc1ccc(NC(=O)CNC(=O)c2cccs2)nc1,/,-30%,27%,-5%,-4%,8%
COc1ccccc1NS(=O)(=O)c1ccc2oc(SC)nc2c1,5%,5%,34%,1%,-14%,/
COc1ccc(Cn2nnnc2CN(Cc2cc3ccc(C)cc3[nH]c2=O)C2CCCC2)cc1,7%,35µM*,10%,-26%,3%,-12%
COc1ccc2c(c1)c(=O)oc1cc(OCC(=O)N3CCCC(C)C3)ccc12 (stereo not drawn),6%,0%[12.7 µM],13%,-24%,-1%,-5%
CC(C)CC(=O)Nc1nnc(S(=O)(=O)N2c3ccccc3CC2C)s1 (stereo not drawn),5%,-1%,38%,?,?,0%
Cc1ccc(S(=O)(=O)N2CCCC2C(=O)Nc2nc3ccccc3s2)cc1 (stereo not drawn),-4%,16µM*,3%,-20%,0%,-8%
CCC(=O)Nc1ccc(Cl)c(NC(=S)NC(=O)c2ccco2)c1,-12%,?,0%,-31%,2%,6%
COc1ccc(NC(=O)C(NS(=O)(=O)c2ccc3c(c2)CCCN3C(C)=O)C(C)C)c(OC)c1 (stereo not drawn),8%,?,7%,-24%,56µM*,-2%
Cc1cc2c(s1)c1cnn(Cc3ccccc3F)c(=O)c1n2C(C)C,/,/,/,14%,/,/
C=CCOc1ccc(C2NC(=S)NC(C)=C2C(=O)c2ccccc2)cc1OC (stereo not drawn),-10%,40µM*,9%,-35%,-12%,-12%

# Screening data from PubChem BioAssay.
